Assay outcomes (PubChem)
WRN inhibitor – inhibitors of human WRN helicase. WRN helicase unwinding, fluorescent forked duplex, kinetic. Potency, µM (top dose mostly 114 µM), without a hit: top-dose activity change, negative = inhibition, actives largely listed as inhibitors. actives 0.46% (n = 360,000); note: potency is the fitted concentration of half-maximal effect; % is set by controls: 0 for no effect and ±100 for the full control effect; nearly all actives have a fitted effect of over 55% in size
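Enzyme (20 nM final) and test compound sit together 15 min at room temperature before substrate addition. Substrate is a single-forked duplex oligonucleotide (100 nM) labelled with fluorophore and quencher, with 2 mM ATP; helicase unwinding raises red fluorescence, read kinetically.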
VDR inhibitor – inhibitors of human vitamin D receptor; VDR-SRC2-3 peptide fluorescence polarization, 2 h; P11473; AID 504847; Potency, µM, for inactives: max response, negative = inhibition, hits mostly inhibitors; actives 0.93% (n = 400,000); note: potency is the fitted concentration of half-maximal effect; % is set by controls: 0 for no effect and ±100 for the full control effect
Target sequence (P11473 whole entry, looked up): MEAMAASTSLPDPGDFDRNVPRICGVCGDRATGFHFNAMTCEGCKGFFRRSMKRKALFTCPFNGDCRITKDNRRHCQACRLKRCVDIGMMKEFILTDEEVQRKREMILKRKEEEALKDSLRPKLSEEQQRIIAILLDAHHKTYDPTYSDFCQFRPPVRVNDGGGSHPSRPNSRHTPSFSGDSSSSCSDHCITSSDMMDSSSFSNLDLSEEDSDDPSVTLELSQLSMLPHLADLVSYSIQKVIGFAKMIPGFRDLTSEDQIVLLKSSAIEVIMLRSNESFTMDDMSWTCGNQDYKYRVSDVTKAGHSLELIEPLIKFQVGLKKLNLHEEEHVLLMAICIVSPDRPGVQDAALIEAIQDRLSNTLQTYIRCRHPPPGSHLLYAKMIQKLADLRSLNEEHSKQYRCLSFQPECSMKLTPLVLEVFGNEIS
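Fluorescence polarization assay of small-molecule disruption of VDR binding to coregulator peptide SRC2-3. Compounds and controls pin-transferred, then read after 2 h incubation at ambient room temperature.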
PI5P4K alpha inh – PI5P4K alpha (human) kinase inhibition; P48426; PI5P4Kalpha enzyme, ADP-Glo luminescence, 60 min; active compounds read low; max response, %; actives 1.2% (n = 330,000); AID 652105; active = max response of -50% or lower; inconclusive = between -30% and -50%; inactive = -30% or higher; note: value at the top dose of about 77 µM; % is set by controls: 0 for no effect and ±100 for the full control effect
Target sequence (P48426 whole entry, looked up): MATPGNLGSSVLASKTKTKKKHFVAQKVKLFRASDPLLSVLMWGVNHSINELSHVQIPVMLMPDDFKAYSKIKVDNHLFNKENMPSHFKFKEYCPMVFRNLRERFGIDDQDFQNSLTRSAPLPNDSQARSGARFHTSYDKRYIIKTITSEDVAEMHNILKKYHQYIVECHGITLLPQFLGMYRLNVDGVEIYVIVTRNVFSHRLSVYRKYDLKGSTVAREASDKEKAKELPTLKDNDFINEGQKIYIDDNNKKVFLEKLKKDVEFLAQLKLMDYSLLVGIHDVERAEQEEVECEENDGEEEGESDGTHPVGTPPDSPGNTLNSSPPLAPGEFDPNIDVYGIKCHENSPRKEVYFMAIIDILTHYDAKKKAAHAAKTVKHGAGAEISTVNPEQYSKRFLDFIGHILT
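Quantitative HTS of the MLSMR library against PI5P4Kalpha with substrate. ATP added last at 5 microM final; room temperature, 60 minutes. Remaining ATP depleted, ADP converted and read as luminescence.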
TCR activator – activators of T cell receptors. primary human leukocytes, anti-CD3, IL-2 HTRF, 48 h. 330,000 tested, under 10 active. Potency, µM (top dose mostly 9.22 µM), for the others: at the top dose activation of IL-2 secretion, most hits filed as activators; note: % of control where 0% means no effect
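HTRF read-out of IL-2 secretion: europium cryptate donor excited at 320nm, d2 acceptor emission at 665nm. Cells were primary human leukocytes incubated 48 hr with compounds and a-CD3 beads, supplying TCR signal only.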
FEN1 inh-1 – inhibitors of human flap endonuclease 1; P39748; Recombinant FEN1 flap cleavage, fluorescence, 15 min; Potency, µM (titrated, usually from 114 µM), for the others: at the top dose activity change, negative = inhibition, hits mostly inhibitors; actives 0.35% (n = 390,000); AID 588795; note: potency is the fitted concentration of half-maximal effect; % is set by controls: 0 for no effect and ±100 for the full control effect; nearly all actives have a fitted effect of over 65% in size
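Potency values derive from four-parameter Hill fits of normalized qHTS data. The reaction used 10 nM FEN1 preincubated 15 min at room temperature with compound, then 50 nM DNA substrate, read at 0 and 15 min.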
PLK1 PBD inh – blocks phosphopeptide binding to human PLK1 polo-box domain. P53350. Plk1 PBD binding of FITC phosphopeptide, fluorescence polarization. Potency, µM, for inactives: max response, negative = inhibition, hits mostly inhibitors. actives 2.8% (n = 360,000). AID 720504; note: potency is the fitted concentration of half-maximal effect; series mostly up to about 57 µM; % is set by controls: 0 for no effect and ±100 for the full control effect; nearly all actives have a fitted effect of over 65% in size
FEN1 inh-2 – FEN1 inhibition, cherry-pick retest; shares compounds with FEN1 inh-1; FEN1 flap cleavage, TAMRA/BHQ2 fluorogenic DNA substrate; Potency, µM, usual class: inhibitors; actives 79% (n = 880); AID 720498; note: potency is the fitted concentration of half-maximal effect; nearly all actives have a fitted effect of over 60% in size
Starred values were filed as active, the others as inactive; ? = inconclusive; . = not tested or not shown; [ ] = remark or other dose. Shown are actives, neighbours in structure and some others; about 3.7% of the full set was active somewhere. Unless noted, calls come from the whole dose curve; as a rule, active = well fitted curve in the direction sought with a large enough effect; inconclusive = small, poorly fitted or top-dose-only effect, or another doubt; inactive = no such curve, though single readings can be large; an effect the other way counts as inactive or inconclusive.

SMILES | WRN inhibitor | VDR inhibitor | PI5P4K alpha inh | TCR activator | FEN1 inh-1 | PLK1 PBD inh | FEN1 inh-2
O=C(CSc1ccsc1[N+](=O)[O-])NCc1ccccc1 | 0.8%[11.6 µM] | -17.2% | ? | 0.9% | -0.5% | ? | ?
O=C(CN1C(=O)N/C(=C\c2cccn2-c2cccc(C(=O)O)c2)C1=O)Nc1ccc(Cl)cc1 | . | . | . | . | . | . | 60.1*
COc1ccccc1N1CCN(S(=O)(=O)c2ccc(-c3cc(C(F)(F)F)on3)s2)CC1 | . | 2.9% | . | . | 2.8% | . | .
O=[N+]([O-])c1ccc(C=Nc2cccc3ccccc23)s1 | -4.3% | -7.8% | 5.9 | -6.0% | ? | -5.9% | 6.01*
COc1ccc(-c2c(C3C4C=CCC(C)C4C(=O)N3Cc3ccccc3)ccc3ccccc23)cc1OC (stereo unspecified) | . | -12.1% | . | . | -23.5% | . | .
O=C1/C(=C/c2ccncc2)CCc2ccccc21 | 4.9%[11.6 µM] | ? | ? | 2.7% | -4.4% | -3.7% | .
Cc1nc2ccccc2c2nc3ccccc3n12 | -5.0% | 19.1% | . | . | 22.4µM* | -6.1% | 26.9*
CCOc1cc(/C=C(\C#N)C(=O)Nc2cccc(C(=O)O)c2)ccc1OCc1ccccc1Cl | -6.2% | ? | 1.4 | 1.8% | ? | 21.2µM* | ?
COC(=O)c1ccc(Cl)cc1NC(=O)N(C)CCc1c(C)nn(C)c1C | . | 11.1% | . | . | 9.8% | . | .
COc1cccc(NS(=O)(=O)c2ccc3[nH]cc(C(=O)NC4CCCCC4)c(=O)c3c2)c1 | . | -7.0% | . | . | -6.6% | . | .
COc1ccc(N2Cc3cccc(C(=O)Nc4cc(C)cc(C)c4)c3C2=O)cc1 | . | -7.7% | . | . | -16.1% | . | .
COc1cccc([C@@H]2Oc3ccc(Br)cc3C(=O)[C@H]2OC(=O)NCc2ccco2)c1 | . | 3.1% | . | . | . | . | .
Cc1ccc(NC(=O)c2cc(-c3ccco3)nc3ccccc23)cc1S(=O)(=O)N1CCOCC1 | ? | 6.7% | -28.6 | -1.5% | -0.6% | -25.9% | .
O=[N+]([O-])c1ccc(N/N=C/c2ccc(O)c(O)c2O)c(S(=O)(=O)N2CCOCC2)c1 | ? | ? | -97.7* | -10.3% | 20µM* | 2.99µM* | 33.8*
N#C/C(=C\c1ccc(-c2ccc(F)cc2)o1)C(=O)Nc1nc(-c2cccs2)cs1 | -13.0% | -2.1% | ? | -1.1%[46.1 µM] | -4.6% | -10.3% | .
CC(=O)Oc1ccc(/C=C2/SC(=S)N(Cc3ccccc3)C2=O)cc1 | -3.1%[57.1 µM] | -12.8% | 2.2 | -2.3% | 8.5% | -4.1% | .
CCc1ccc2nc3nc(C)cc(C)c3c(N)c2c1 | 21.7%[57.1 µM] | 3.0% | . | -1.0% | ? | -7.4% | ?
O=C(NN1C(=O)/C(=C/c2ccc(O)cc2)SC1=S)c1cccc(O)c1 | -8.3%[11.6 µM] | -18.3% | -0.3 | . | -3.3% | 72.8% | ?
C/C(=N\Nc1nc2ccccc2c(=O)n1O)c1ccco1 | -13.8%[11.6 µM] | -15.8% | ? | 2.4% | ? | 21.2µM* | 30.1*
c1ccc(CNc2c3ccccc3nc3ccccc23)cc1 | ? | -6.6% | 3.8 | 4.4% | ? | -8.1% | 10.7*
CN(C)CCCN1C(=O)c2cccc3cccc(c23)C1=O | -2.8%[11.6 µM] | 12.4% | 2.7 | 9.5% | ? | -1.8% | 67.5*
C=CCNc1nc(N)c([N+](=O)[O-])c(Nc2ccccc2OC)n1 | -6.0% | 4.7% | -7.5 | 5.7% | -15.9% | -14.9% | .
COc1cc(CN(C(=O)COc2ccc(F)cc2)c2ccccn2)cc(OC)c1OC | . | 24.5% | . | . | -4.6% | . | .
Nc1ccc(-c2cc3ccccc3[nH]2)cc1 | . | . | . | . | -16.5% | . | .
COc1ccccc1NC(=O)Nc1cnccn1 | -1.6% | -26.8% | 0.7 | 2.5% | -0.4% | -19.3% | .
SMILES | WRN inhibitor | VDR inhibitor | PI5P4K alpha inh | TCR activator | FEN1 inh-1 | PLK1 PBD inh | FEN1 inh-2
CCN(CC)CCNc1ccc(CO)c2sc3ccccc3c(=O)c12 | -16.0% | -7.1% | 6.7 | -4.5% | 31.6µM* | -18.3% | 33.8*
CCN(CC)c1ccc(C=C2SC(=S)NC2=O)cc1 | 50.1µM* | ? | ? | -5.5% | -28.9% | 50.1% | ?
COc1cc(OC)c2c(C)cc(=O)oc2c1C(CCN1CCCC(C)C1)c1ccc(N(C)C)cc1 (stereo unspecified) | . | 1.9% | . | . | -26.5% | . | .
CC(=O)Nc1ccc(SCC(Cc2ccccc2)N2CCN(CC(C)C)CCC2=O)cc1 (stereo unspecified) | . | -24.7% | . | . | -3.5% | . | .
CC1=C(C#N)c2nc(N)c(C#N)c(C)c2/C1=C\c1ccc(-c2ccccc2C(=O)O)o1 | 25.1µM* | 7.6% | -72.2* | -2.4% | 39.8µM* | 26.7µM* | 47.8*
NS(=O)(=O)c1ccc(Oc2ccc(S(N)(=O)=O)cc2)cc1 | 0.4% | -7.9% | 0.4 | . | -2.6% | 2.3% | .
NCCNc1ncnc2ccc(-c3ccc4c(c3)OCO4)cc12 | . | . | . | . | . | . | 26.9*
CC(C)N1CCc2c(sc(NC(=O)C3CC3)c2-c2nc3ccccc3s2)C1 | . | . | . | . | . | . | 15.1*
O=c1c2ccccc2nc2sc(Nc3ccc4c(c3)CNC4)nn12 | . | . | . | . | . | . | 37.9*
O=C(O)c1ccc(N2C(=O)CSC2=S)cc1 | 3.4%[11.6 µM] | 11.8% | -6.5 | -0.7% | -2.5% | -10.5% | ?
O=C(Nc1ccccc1-c1cn2c(CN3CCNCC3)csc2n1)c1cnc2ccccc2n1 | . | . | . | . | 28.2µM* | . | 23.9*
Cc1cc(C)c2c(=N)c3ccccc3n(CCCCCCCCn3c4ccccc4c(=N)c4c(C)cc(C)nc43)c2n1 | 50.1µM* | 25.3% | -66.5* | 11.7% | 7.08µM* | -7.8% | 5.36*
Cc1cccc(C)c1NC(=O)CN1C(=O)S/C(=C\c2cccn2-c2cccc(C(=O)O)c2)C1=O | ? | -15.6% | -69.3* | -13.5% | 50.1µM* | 42.3µM* | 75.7*
COc1ccc(C(=O)N(Cc2ccco2)Cc2cccs2)c(O)c1 | -3.8% | 4.4% | 0.4 | . | -18.6% | -13.0% | .
